Screening results: PubChem, Sanford-Burnham Center for Chemical Genomics
KKLEB cytotox – reduces viability of KKLEB cystic fibrosis airway cells | KKLEB CF airway cells viability, ATPlite luminescence, overnight; active compounds read low; cells stimulated with P. aeruginosa culture filtrate | 360,000 tested, 0.36% active | AID 602141 | activity change (cytotoxicity), % at 5 µM;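 active means corrected activity change at or below -50% at 5 µM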
Peg3 promoter – reduces Peg3 promoter-driven luciferase expression in HeLa | HeLa PEG-Prom luciferase reporter, luminescence, overnight | inhibition, % at 20 µM | 360,000 tested, 1.7% active | AID 588405;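 active means inhibition of at least 50% at 20 µM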
TROY signal inh – inhibitors of TROY-dependent NF-kB signaling; AID 1347056; inhibition, % at 10 µM; 360,000 tested, 0.98% active; Q293 LMP1-TROYcd NF-kB luciferase reporter, 4 h;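 active means compounds whose plate-normalised and pattern-corrected inhibition of the luciferase reporter signal at the single screening dose is 50% or more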
TWEAK-Fn14 inh – inhibitors of TWEAK-Fn14 interaction signaling | TWEAK-stimulated Fn14 reporter cells, luciferase luminescence, 8 h | inhibition, % at 10 µM | 360,000 tested, 2% active; in the data active means inhibition above about 50%
CF NFkB inh – inhibitors of cystic fibrosis induced NF-kB; KKLEB NF-kB-GFP reporter, PAF-induced, GFP fluorescence overnight; inhibition, % at 5 µM; 360,000 tested, 0.86% active; AID 588850;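 active means at least 50% inhibition at 5 µM, scaled per plate between neutral and stimulator controls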;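 further: PAF is a Pseudomonas aeruginosa culture filtrate used as stimulus; plate controls were PAF-stimulated DMSO wells for no effect and unstimulated DMSO wells for full effect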
HIF-2a inh – blocks HIF-2a reporter activity. 786-0 RCC cells HIF-2a reporter, luciferase luminescence, overnight. 360,000 tested, 0.72% active. AID 624352. inhibition, % at 18.8 µM;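 active means inhibition of the luminescence signal of 40% or more relative to plate controls, in a single-dose primary screen at 18.75 µM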
Starred values were filed as active, the others as inactive; · = no result shown; ! = repeats disagree. In the library only some 3.9% were active in any assay of this set; here they are far more common.

SMILES	KKLEB cytotox	Peg3 promoter	TROY signal inh	TWEAK-Fn14 inh	CF NFkB inh	HIF-2a inh
Cc1cc(CSc2ccccc2)ccc1NC(=O)c1ccc(CN2CCOCC2)cc1	-16	13	24	52*	19	4
Cc1ccc(C=C2C=C(c3ccccc3)OC2=O)cc1	-5	-195	-42	-20	13	-236
CCOc1cc(CNCCO)cc(Br)c1OCc1ccc(Cl)cc1	-12	101*	-18	-18	4	-12
COc1ccc(C(=O)NCC(=O)OCC(=O)N(C)c2ccccc2)cc1	1	8	-8	-15	-6	1
Cc1cccc(N/C=C/C(=O)c2cccs2)c1C	-34	-205	-18	58*	-10	-83
CCOC(=O)c1ccc(N=Nc2c(C)[nH]n(-c3ccccc3)c2=O)cc1	0	8	20	-8	-28	-23
CC(C)n1cnc2c(NCc3ccc(S(N)(=O)=O)cc3)nc(NCc3ccc(S(N)(=O)=O)cc3)nc21	-3	-11	-8	-12	-12	4
c1ccc2c(c1)[nH]c1c(N3CCC4(CC3)OCCO4)ncnc12	2	37	9	21	1	30
CCCNC(=O)c1ccc2nc(-c3ccccc3)c(-c3ccccc3)nc2c1	-5	17	-9	39	10	1
CCCOP(=O)(OCCC)C(NC(=O)C(C)(C)C)c1ccccc1 (configuration not stated)	6	11	9	-4	6	17
COc1ccc(OCC(=O)NC(=S)N2CCCc3ccccc32)cc1	7	-57	37	55*	-8	-109
CCNc1nc(NCC)n2c(SCC(=O)Nc3cccc(Cl)c3)nnc2n1	-5	18	-14	-10	13	-14
COc1ccc2nc(NC(=O)c3cc(C)oc3C)sc2c1	-7	-265	-26	3	-5	-192
CCn1c(CCCOc2ccc(Cl)cc2Cl)nnc1SCC(=O)Nc1cc(F)ccc1C	-6	-18	9	20	3	-63
COC(=O)c1sc(NC(=S)NC(=O)c2ccccc2)nc1C	-4	-258	52*	7	4	-229
C/C(=N\NC(=O)c1ccc(CSc2nncn2C)cc1)c1cccs1	-1	-118	-2	-16	-4	-117
COCCn1c(-c2ccc(OC)cc2)cnc1SCC(=O)Nc1ccc(OC)cc1OC	6	64*	12	-17	-5	11
CC(C)(C)n1nc(Cc2cccc3ccccc23)c2c(N)ncnc21	1	44	9	-5	50*	34
COc1ccc(NC(=O)CN(C)C(=O)/C=C/c2ccc(S(=O)(=O)N3CCCCCC3)cc2)cc1	-17	52*	-7	-13	26	14
CCC(=O)N/N=C/c1ccc(OS(=O)(=O)c2ccccc2)cc1	-3	5	-2	-18	20	-1
CCN1CCC(O)(/C=C/c2ccc(C(C)C)cc2)C(C(=O)/C=C/c2ccc(C(C)C)cc2)C1 (configuration not stated)	-10	104*	-4	40	20	-8
CCCCc1c(-c2ccccc2Br)ncn1CCc1ccccc1OC	·	·	41	47	·	-55
O=C1CC(N2C(=O)/C(=C/C=C/c3ccccc3)SC2=S)C(=O)N1c1ccccc1 (configuration not stated)	7	15	-22	0	-13	18
Cc1ccsc1/C=N/NC(=O)c1ccc2c(c1)OCCO2	-2	-41	7	70*	0	-77
Cc1ccc(N=C2SC(C(=O)Nc3ccc(OC(F)(F)F)cc3)C(N)=C2C(=O)Nc2c(C)cc(C)cc2C)cc1 (configuration not stated)	-60*	30	13	64*	72*	40
SMILES	KKLEB cytotox	Peg3 promoter	TROY signal inh	TWEAK-Fn14 inh	CF NFkB inh	HIF-2a inh
COc1cc(C(CCN2CCCC2)c2c(OC)cc(OC)c3ccc(=O)oc23)cc(OC)c1OC (configuration not stated)	-2	-2	-1	-1	-7	6
O=C(Nc1ccc([N+](=O)[O-])cc1)Nc1nc(-c2ccc(Cl)s2)cs1	-47	69*	54*	67*	48	13
Cc1ccc(C(=O)NCCNc2nc3cc(C)c(C)cc3cc2C)cc1	-12	61*	11	-2	12	22
COc1cccc(/C=C2/SC(=S)N(CCC(=O)N3CCOCC3)C2=O)c1	1	19	-33	-5	30	2
COc1c2ccccc2nn1C(C)C	·	·	1	12	·	12
C/C(=N\NC(=O)c1ccccc1OCc1ccc(F)cc1)c1ccccn1	-12	50*	-9	-131	-5	-130
N/C(=N\OC(=O)c1ccc(Cl)cc1Cl)c1cccnc1	-17	-222	-39	22	-18	-259
N#CC1=C(Nc2ccccc2Cl)SC2(CCCC2)NC1=O	-19	-12	-23	-7	-10	20
Fc1ccc(N/N=C/c2ccc(N3CCOCC3)cc2)c(F)c1	4	-194	70*	45	8	-245
c1ccc(-n2nnc3c(N4CCOCC4)ncnc32)cc1	3	-12	43	87*	-19	10
CCOc1ccc(/C=C2\SC(=S)N(CC(=O)N(CCO)C(C)(C)C)C2=O)cc1	-1	-7	9	10	-4	-42
N/C(Cc1ccc(Cl)cc1)=N\OC(=O)c1cccc2ccccc12	1	111*	-40	2	4	-16
Cc1nc2c(ccc3nc(NC(=O)C(c4ccccc4)c4ccccc4)sc32)s1	-18	2	30	75*	1	0
CC(C)C[C@H]1CN=C(Nc2ccccc2)N1CC1CCC(C(C)(C)C)CC1 (some centres not stated)	-41	103*	41	-35	43	4
c1ccc(CN2CCC(Nc3nc(-c4cccs4)nc4ccccc34)CC2)cc1	-18	75*	20	-40	5	22
Cc1ccccc1/C=N/Nc1nc2ccccc2[nH]1	6	-234	-29	7	-23	-263
COCCn1nnnc1C(c1cc2cc(OC)ccc2[nH]c1=O)N1CCC(Cc2ccccc2)CC1 (configuration not stated)	11	15	-7	-11	-15	3
CC1CNC(=S)N(c2ccc(F)cc2)C1=O (configuration not stated)	-3	-3	-9	7	-23	5
CC(C)c1ccc(CC(NC(=O)c2ccccc2)C(=O)NCC(=O)O)cc1 (configuration not stated)	2	2	-1	-6	1	12
CC(=O)c1cccc(NC(=O)C2Cc3c(-c4ccccc4Oc4ccccc4)ccnc3O2)c1 (configuration not stated)	2	-20	48	51*	-5	18
Cc1ccccc1COc1cccc(/C=N/NC(=O)c2nnn(-c3nonc3N)c2C)c1	-13	74*	-6	-30	32	-9
O=C(NCc1ccncc1)c1csc([C@@H]2O[C@H](CO)[C@@H](O)[C@H]2O)n1	6	-1	9	-2	-26	12
CN(C)c1ccc(NC(N)=S)cc1	9	10	-12	10	-15	-15
